Test results as given in article PMC7819943, “Rice protein-binding microarrays: a tool to detect cis-acting elements near promoter regions in rice”.
Over roughly 35,000 sequences, “fluorescence intensity (a.u.)” has its median near 10,000; the highest 2% begin near 52,000. The list comes from a sample in which the highest values are over-represented; it also holds similar and randomly drawn sequences.

These sequences were tested against T1, OsWOX13 (Oryza sativa, UniProt Q5QMM3 1-267) (assay: protein-binding microarray (RPBM); PBS, 2% BSA, 51.3 ng/ul salmon testes DNA, 50 uM zinc acetate, 200 nM TF, 25 C, 1 h; high values mean tight binding). Settings: protein: recombinant; tags: N-terminal polyhistidine and DsRed monomer fusion (pET32a); label: CyDye5-dUTP incorporated in the synthesized complementary strand; 3' TTTTT single-stranded linker to array surface; dsDNA, one strand shown.
T1 sequence: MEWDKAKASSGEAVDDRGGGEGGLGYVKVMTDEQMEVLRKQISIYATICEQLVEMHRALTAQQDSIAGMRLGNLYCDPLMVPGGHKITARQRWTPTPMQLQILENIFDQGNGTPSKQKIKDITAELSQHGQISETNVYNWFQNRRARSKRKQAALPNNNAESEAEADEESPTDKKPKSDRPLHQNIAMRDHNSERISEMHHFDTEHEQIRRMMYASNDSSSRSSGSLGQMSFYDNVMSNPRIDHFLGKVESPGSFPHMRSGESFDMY
Procedure, shortened: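 In PBS with 2% BSA, salmon testes DNA and 50 µM zinc acetate, 200 nM protein was incubated on a custom Agilent array at 25 °C for 1 h and then washed off. The array had been made double-stranded by primer extension with Cy5-dUTP and blocked with 2% BSA. The proteins were transcription factors fused N-terminally to polyhistidine and DsRed, expressed in E. coli BL21-CodonPlus and purified on Ni–NTA. The binding signal is per-feature fluorescence intensity (arbitrary units) from an Axon 4000B scanner.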

Sequence | binding signal
CTGGATTGGTGATTGATTATCCGAGCAAGCAAAGACGATGCGGAGTCACCTAGTGCAG | 63800 fluorescence intensity (a.u.)
ACTATTAATGTGAACTGATATGATACATTTTAGAGCTAGCCGGAGTCACCTAGTGCAG | 6440 fluorescence intensity (a.u.)
ATATAATTATAATTTATTTTATTGTGACTTGATTTATCATCGGAGTCACCTAGTGCAG | 36400 fluorescence intensity (a.u.)
AGTTAATTAATTAGTCCATCCAAGGAAGGAGTATATGATTCGGAGTCACCTAGTGCAG | 55800 fluorescence intensity (a.u.)
TTTAAATTTTAATGATCGGTGATTTTGTGCAGGGAAAACGCGGAGTCACCTAGTGCAG | 24200 fluorescence intensity (a.u.)
CTTAATTAGCATGAAACACAAGTAGTATATGATTACACCACGGAGTCACCTAGTGCAG | 33100 fluorescence intensity (a.u.)
CTTTAAAATTAATTAAATTTGAAAATTAGTAACGAGGGGACGGAGTCACCTAGTGCAG | 26700 fluorescence intensity (a.u.)
TTTAATTGATTTTGTTTAGAATTTGAGGACATGATCCACGCGGAGTCACCTAGTGCAG | 62900 fluorescence intensity (a.u.)
ATGATTGATGTCTTTTATTTTCTTTGTACTAAGGAGCTTGCGGAGTCACCTAGTGCAG | 62700 fluorescence intensity (a.u.)
TGTGTTCTTGATTTGTGTTGTGTTTGTAGATCGTAGTTTGCGGAGTCACCTAGTGCAG | 10200 fluorescence intensity (a.u.)
TCGATAAATTGAGGAGACCAAAATTCACGAAATCAACATACGGAGTCACCTAGTGCAG | 7550 fluorescence intensity (a.u.)
TTTGGTTGAAATTGAAACGATGTGATGGAAAAGTTGGAAGCGGAGTCACCTAGTGCAG | 5010 fluorescence intensity (a.u.)
TCTGACCATTATTAATTTCTAGCAACTAGCAATTTTGTGCCGGAGTCACCTAGTGCAG | 6120 fluorescence intensity (a.u.)
TTTAATTGATGGAGCGGTAATGGTAATAGTTCTTCACTCACGGAGTCACCTAGTGCAG | 57300 fluorescence intensity (a.u.)
TACTAATTTTGAATTTAGAGCTATTAACCAATAAATTGTTCGGAGTCACCTAGTGCAG | 12200 fluorescence intensity (a.u.)
ACCCTTGATTTACTTGATAATTTGTTATATGTCCCCATCCCGGAGTCACCTAGTGCAG | 49800 fluorescence intensity (a.u.)
TCAAATACTGCTGATTATACATACCCACATGTGTTGAATGCGGAGTCACCTAGTGCAG | 3580 fluorescence intensity (a.u.)
CGTGTGCAGTGCAGTGATGATTGAGAAAGGCCATGCCATACGGAGTCACCTAGTGCAG | 3900 fluorescence intensity (a.u.)
AGCTAGCTTTGACTAATCAATCAGCAGCTAATTTCAGTCTCGGAGTCACCTAGTGCAG | 13700 fluorescence intensity (a.u.)
TTTAATTAAATTTAACATTAAATATATTTTGACTATTTGTCGGAGTCACCTAGTGCAG | 53000 fluorescence intensity (a.u.)
TTAAGATAGAGGAAACATTGATTGTATGCATGCTATATATCGGAGTCACCTAGTGCAG | 3750 fluorescence intensity (a.u.)
AATAATTGAATATATTTTCATAATAAATGTGTGTTGAGTTCGGAGTCACCTAGTGCAG | 38400 fluorescence intensity (a.u.)
AATATATGGATAATTGTACTAGATTATCCTATTTCATACACGGAGTCACCTAGTGCAG | 6460 fluorescence intensity (a.u.)
TTATTAATTATCATATTAGTAGTAGTAGTAGTAGCTAGGCCGGAGTCACCTAGTGCAG | 34100 fluorescence intensity (a.u.)
ATCTGATTTGATTTGATTTCGTACACCAGTAGCTTCAACCCGGAGTCACCTAGTGCAG | 59800 fluorescence intensity (a.u.)
TATGACAGGTGGGATTAGGTATTAATAGTGTAGTATGTAACGGAGTCACCTAGTGCAG | 8510 fluorescence intensity (a.u.)
GAATGGTCCAACAAGGAGACTGAGGAATGGTCAACACATTCGGAGTCACCTAGTGCAG | 59700 fluorescence intensity (a.u.)
ATATAATTACAATACAATCGTAGTGTAATTACACTGTAACCGGAGTCACCTAGTGCAG | 14800 fluorescence intensity (a.u.)
AGTTAGTGATTATATGATTAATCTATGGTCCAAATTATCTCGGAGTCACCTAGTGCAG | 23900 fluorescence intensity (a.u.)
